BoNT F protease: inhibitors of Botulinum neurotoxin F light chain protease | Multiplex microsphere protease cleavage assay, flow cytometry | inhibition, % at 10 µM | 360,000 tested, 0.22% active; in the data active = inhibition above about 35%, passing the limit was not always enough; inconclusive = no clear call, values can overlap the other calls; also: plate controls were buffer without enzyme for full effect and enzyme alone for no effect
PriA SSB inh: blocks PriA binding to SSB C-terminal tail; 430,000 tested, 0.6% active; AID 1272365; AlphaScreen SSBct-PriA binding, biotinylated peptide; inhibition, % at 33 µM; in the data active = inhibition mostly above about 37%, no sharp cut-off; inactive = mostly below about 20%;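 also: plate controls were negative control peptide for no effect and reference peptide for full effect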
Autofluor counter: compound fluorescence in toxin protease inhibitor counterscreen. compound autofluorescence counterscreen, microsphere flow cytometry; stronger effect = higher value. fluorescence intensity (test concentration not listed). 360,000 tested, 3.1% active; in the data active = fluorescence intensity above about 16000; inconclusive = no clear call, values can overlap the other calls
BoNT-A LC inh2: blocks Botulinum neurotoxin A light chain protease. 360,000 tested, 0.17% active. inhibition, % at 10 µM. multiplex microsphere protease substrate cleavage, flow cytometry; also: plate controls were buffer without enzyme for full effect and enzyme alone for no effect
Anthrax LF inh2: inhibitors of Bacillus anthracis lethal factor protease; P15917; multiplex microsphere protease cleavage assay, LF; inhibition, % at 10 µM; 360,000 tested, 0.12% active; AID 588501; also: plate controls were buffer without enzyme for full effect and enzyme alone for no effect
* marks the source's active call; other numbers are inactive results; ? = inconclusive; . = not tested or not shown. Compounds with a hit are over-represented: about 3.1% of the library has one in this group of screens. Rule as the data show it, unless noted: active = inhibition above about 30%; inconclusive = no clear call, values can overlap the other calls; inactive = below that.

SMILES	BoNT F protease	PriA SSB inh	Autofluor counter	BoNT-A LC inh2	Anthrax LF inh2
CCOC(=O)C1=C(CSCC(=O)OC)NC(=O)NC1c1cc(C)ccc1C (stereo not given)	2	-5	22020*	2	-9
O=C(CSc1nc2cc(Cl)ccc2o1)NCCc1ccccc1	-4	0	19890*	-1	0
COCCCNC(=S)NNC(=O)c1ccc2c(c1)OCO2	-9	-11	3606	0	1
O=C(Nc1cc([N+](=O)[O-])ccc1N1CCCC1)c1ccccc1	-1	9	4138	0	-3
Cc1cc(C(F)(F)F)nc(SCC(=O)Nc2ccccc2)n1	-4	-5	22832*	?	-1
Fc1ccc(N2CCN(C3=Nc4cccc5cccc3c45)CC2)cc1	-2	44*	4170	0	-2
CCOc1ccc(OCCN2C(=O)c3ccccc3C2=O)cc1	-4	-7	5199	2	-3
N#Cc1c(N)nc2c(c1-c1ccccc1)CCCC2	3	6	21448*	?	-9
O=C(c1cc(-c2cccs2)on1)N1CCN(c2ccc(F)cc2)CC1	-4	-7	21562*	-4	-6
O=C(Nc1ncn[nH]1)c1ccc(Cl)c(S(=O)(=O)N2CCCCC2)c1	.	-9	.	.	.
Cn1c(SCC(=O)Nc2ccccc2-c2ccccc2)nnc1-c1ccco1	-2	-5	16441*	-1	-4
Fc1ccc(C=Nn2c(-c3cccs3)n[nH]c2=S)cc1	.	-8	.	.	.
CN(C)CCCN(C(=O)c1cc2cc([N+](=O)[O-])ccc2s1)c1nc2cc3c(cc2s1)OCO3	.	34	.	.	.
CCCCN(CC)S(=O)(=O)N1CCC(C(=O)NCCCN2CCOCC2)CC1	-10	-7	2572	0	0
CCCC(=O)Nc1nc2n(n1)C(c1ccccc1)CC(=O)N2 (stereo not given)	0	-5	17011*	-2	-1
COc1ccc(C2CC(c3ccccc3)=NN2S(=O)(=O)c2ccc(C)cc2)c(OC)c1 (stereo not given)	30	-12	20530*	1	20
Cc1csc(NC(=O)C2CCN(C(=O)CSc3nnc(C)n3Cc3ccccc3)CC2)n1	-6	3	20510*	?	1
Nc1c(-c2ccc(Cl)cc2)cnc2ncnn12	0	-1	23393*	1	-1
CNCCCOc1ccc(C)cc1Br	-3	-4	20475*	?	-1
Cc1onc(-c2ccccc2Cl)c1C(=O)Nc1ccc(OCC(=O)N2CCOCC2)cc1	-2	-4	16183*	0	-1
CC(=O)Nc1ccc(CC(=O)NCc2ccccc2-c2ccsc2)cc1	.	14	.	.	.
CN(C(=O)CN1CCC(NC(=O)c2ccccc2Br)CC1)C1CCCCC1	0	-2	4119	-1	-14
O=C(COc1ccc(F)cc1)NCC1CCCO1 (stereo not given)	-4	1	24747*	?	0
Cc1ccc(C(=O)NCc2ccccc2)c(F)c1F	-1	-14	4582	0	-1
COc1ccc(S(=O)(=O)NC[C@H]2CCCO2)cc1C(=O)O	.	-14	.	.	.
SMILES	BoNT F protease	PriA SSB inh	Autofluor counter	BoNT-A LC inh2	Anthrax LF inh2
CC(NC(=O)OCc1ccccc1)C(=O)NCC1CCCO1 (stereo not given)	2	-3	22834*	1	-1
COCCN1CCCc2ccc(NS(=O)(=O)c3c(C)c(C)c(C)c(C)c3C)cc21	.	38*	.	.	.
C=CCc1cc(C=O)cc(OC)c1O	.	5	.	.	.
NS(=O)(=O)c1ccc(NC(=O)Cc2ccccc2)cc1	.	-9	.	.	.
CCOc1ccccc1NC(=O)CCCn1nc(-c2ccc(F)cc2)ccc1=O	.	-23	.	.	.
COc1cc(NC(=O)C2CC(=O)NC3=C2C(=O)CCC3)cc(OC)c1 (stereo not given)	-3	-1	20659*	-2	-5
CCc1cccc(C)c1NC(=O)c1cccnc1	?	-11	3027	5	31*
O=C(Cn1nc(-c2ccccc2)ccc1=O)NCC1CCCO1 (stereo not given)	-5	-17	23626*	-4	-3
O=C(NCc1ccc(Cl)cc1Cl)c1ccccn1	-3	-10	24310*	-3	0
c1ccc2c(c1)oc1c(NCC3CCCO3)ncnc12 (stereo not given)	2	-4	23180*	0	0
Cc1ccc(NC(=O)CSc2nnc(-c3ccc(S(=O)(=O)N4CCOCC4)cc3)n2C)cc1	2	-7	19086*	?	-5
CN1C(=S)SC(N(O)C(=O)NC2CCCCC2)C1(C)C (stereo not given)	7	1	21404*	?	1
O=C(CSc1nc(-c2ccccc2)c(-c2ccccc2)o1)Nc1nnc(-c2ccccc2)s1	-2	-10	22803*	1	-2
CCOC(=O)CC(=O)CSc1ccc2nnc(-c3ccc(C)cc3)n2n1	4	-14	22080*	2	-7
CCCCc1nnc(NC(=O)CSc2nc(=O)cc(N)n2-c2cccc(C)c2)s1	0	-20	16503*	0	-1
Cn1c(C(F)(F)F)nn(CCNS(=O)(=O)Cc2cccc(F)c2)c1=O	.	-15	.	.	.
c1ccc(COCCN2CCN(CCOCc3ccccc3)CC2)cc1	-1	-35	16853*	-2	-5
O=C(Cn1nnc2ccccc21)NCc1cccnc1-c1cccs1	.	0	.	.	.
Cc1ccc(C(=O)NCc2ccco2)cc1Br	6	-1	14302	?	-4
CC(=O)Oc1ccc(NC(=O)Cc2ccccc2)c(C(=O)O)c1	-2	-21	4554	-1	3
CCOC(=O)CSc1nc2c(sc(=S)n2-c2ccc(OCC)cc2)c(=O)[nH]1	3	10	4224	0	-5
COc1ccc(CC(=O)N/N=C/c2cccs2)cc1OC	49*	.	3446	2	-10
COC1(CNC(=O)c2cc(-c3ccccc3)on2)Cc2ccccc2C1	.	-7	.	.	.
Cc1nc(NC(=O)Nc2ccccc2)sc1C(=O)N1CCN(c2cccc(C(F)(F)F)c2)CC1	.	-9	.	.	.
Cc1ccc(S(=O)(=O)N2CCC(C(=O)Nc3ccc4nc(C)sc4c3)CC2)cc1	.	-8	.	.	.
SMILES	BoNT F protease	PriA SSB inh	Autofluor counter	BoNT-A LC inh2	Anthrax LF inh2
COc1ccc(S(=O)(=O)N2CCCC[C@@H]2CCNC(=O)C(=O)Nc2ccc(F)cc2F)cc1	.	-5	.	.	.
CS(=O)(=O)c1ccc(Cl)c(S(=O)(=O)N2CCN(c3ccc(F)cc3)CC2)c1	.	6	.	.	.
COc1ccccc1NCC(=O)NN=C(C)c1cccs1	.	-3	.	.	.
COC(=O)C1=C(C)NC(C)=C(C(=O)OC)C1/C=C/c1ccccc1	-4	-23	20052*	-2	-2
COC(=O)CN1C(=O)C(C)(C)Oc2ccc(C(=O)NC3CC3)cc21	-3	-7	22838*	?	0
CCOC(=O)Cc1cc(=O)[nH]c(/N=C(\N)Nc2ccc(C)cc2C)n1	-1	.	23280*	0	1
CCn1c(SCC(=O)Nc2cc(C)on2)nnc1-c1ccc(S(=O)(=O)N2CCCC2)cc1	-1	-13	20376*	?	0
Cc1occc1C(=O)NCCc1ccc(Cl)cc1	-2	-1	20471*	-2	-5
CCOc1ccccc1Nc1nc(N)nc(CSc2nccc(C)n2)n1	-7	-3	4788	1	-2
O=C(NCc1ccc(F)cc1)C1CCCN(C(=O)Nc2ccc(F)cc2)C1 (stereo not given)	-3	-6	2942	0	1

Screening results from PubChem.
